A number with no mark means an inactive call. The rule behind the calls is not given here.

In general, inhibition refers to the relative decrease from the control value, in per cent.

Chain of Pantothenate synthetase (Mycobacterium tuberculosis (strain ATCC 25618 / H37Rv)) (P9WIL5 whole entry, looked up): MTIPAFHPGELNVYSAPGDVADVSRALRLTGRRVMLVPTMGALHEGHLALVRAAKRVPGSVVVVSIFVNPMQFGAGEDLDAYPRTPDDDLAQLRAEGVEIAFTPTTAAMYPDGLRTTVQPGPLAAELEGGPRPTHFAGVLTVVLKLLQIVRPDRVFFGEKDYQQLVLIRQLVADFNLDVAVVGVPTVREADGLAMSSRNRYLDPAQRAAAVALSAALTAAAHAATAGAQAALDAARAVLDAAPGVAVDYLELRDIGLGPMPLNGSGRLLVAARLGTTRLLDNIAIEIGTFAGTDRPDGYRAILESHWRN

This assay addresses Pantothenate synthetase (Mycobacterium tuberculosis (strain ATCC 25618 / H37Rv)) (UniProt P9WIL5). Kind of assay: Recombinant Mtb pantothenate synthetase (PanC) inhibitors, coupled enzyme, confirmatory (AID 375).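 Note: 0% = full reaction with vehicle and 100% = no enzyme background.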 Conditions: coupled enzyme assay; at 10 µM, active compounds read high.
For `CCOC(=O)C1CCCN(CC(=O)NC2CC2)C1` (centres undefined), the inhibition is 6%.

On to `O=c1c2ccccc2nc(SCc2nnc(-c3ccccc3Br)o2)n1-c1ccccc1`, for which the inhibition is 0%.

For `CCCCOc1ccc(CSc2n[nH]c(C)n2)cc1`, the inhibition was 0%.

Regarding `Cc1ccc(-c2c3c(=O)n(C)c(=O)n(C)c3cn2CCCN2CCOCC2)cc1`, the inhibition was 9%.

With `O=C1CCCC2=C1C(c1ccc(Br)cc1)c1c([nH]c(=S)[nH]c1=O)N2` (centres undefined), the inhibition was 0%.

`Cc1nc(C)c(C(=O)OCC(=O)N2CCN(c3ccccc3)CC2)s1`: the inhibition was 0%.

Turning to `CC1(C)CC(=O)C=C(Nc2ccc(F)cc2)C1`, the inhibition was 0%.

`Cc1ccccc1C(=O)NC1CCN(Cc2nnnn2Cc2ccccc2)CC1`: the inhibition is 4%.

Consider `COc1cc2c(C#N)c(N3CCN(c4ccccc4OC)CC3)nc(N)c2c(N)n1`, for which the inhibition is 0%.

With `O=C(Cn1nnc(-c2ccc(S(=O)(=O)N3CCCC3)cc2)n1)NCC1CCCO1` (centres undefined), the inhibition was 0%.

For the molecule `O=C1CC(c2ccccc2)n2nc(NC(=O)c3ccccn3)nc2N1` (centres undefined), the inhibition was 0%.

As for `CCCCOC(=O)C1=C(C)Nc2ncnn2C1c1cccc(OC)c1OC` (centres undefined), the inhibition is 8%.

As for `CN(CC(O)COc1ccc(OCC(O)CN(C)C2CCCCC2)cc1)C1CCCCC1` (centres undefined), the inhibition is 4%.

Consider `O=C(CSc1ncnc2c1cnn2-c1ccccc1)Nc1ccccc1`, for which the inhibition is 5%.

For `CC(CN1CCN(C)CC1)OC(=O)c1ccc(Cl)cc1Cl` (centres undefined), the inhibition was 0%.

For the molecule `O=C(O)c1cnn2c1NC(c1ccc(F)cc1)CC2C(F)(F)F` (centres undefined), the inhibition is 2%.

For `O=C(CCC(=O)c1cccs1)NCc1ccccc1`, the inhibition was 0%.

As for `CCOc1ccccc1NC(=O)CN(C)S(=O)(=O)c1cccc2nsnc12`, the inhibition is 11%.

For `CCc1ccc(NS(=O)(=O)c2ccc3[nH]cc(C(=O)N4CCCCC4)c(=O)c3c2)cc1`, the inhibition is 0%.

For `CCCc1cc(=O)oc2c(C)c3occ(C)c3cc12`, the inhibition is 1%.

With `Cn1cnnc1SCC(=O)Nc1ccccc1Sc1ccccc1`, the inhibition is 7%.

For the molecule `COc1cc(CC(=O)Nc2ncc(C)s2)cc(OC)c1OC`, the inhibition was 0%.

Consider `CCCC(=O)O[C@]1(C(=O)CCl)[C@@H](C)C[C@H]2[C@@H]3CCC4=CC(=O)C=C[C@]4(C)[C@@]3(F)C(=O)C[C@@]21C`, for which the inhibition was 0%.

Turning to `CCOC(=O)c1c(NC(=O)c2cccs2)sc(C)c1C`, the inhibition is 0%.

In the case of `COC(=O)Cn1cc(C(=O)c2cccs2)c2ccccc21`, the inhibition was 0%.

As for `CCCCOC(=O)CN1C(=O)c2ccc(C(=O)OCCCC)cc2C1=O`, the inhibition is 0%.

For the molecule `Cn1c(=O)c2[nH]cnc2n(C)c1=O`, the inhibition was 1%.

As for `COCc1nnc(NC(=O)CCCOc2ccccc2)s1`, the inhibition is 0%.

Take `C=CCn1c(N)c(C(=O)OC(C)(C)C)c2nc3ccccc3nc21`: the inhibition is 1%.

As to `CCCCN(CCCC)CCn1cnc2c([nH]c3ccc(OC)cc32)c1=O`, the inhibition is 4%.

As for `O=S(=O)(c1ccc(OCC(O)CN2CCc3ccccc3C2)cc1)N1CCOCC1` (centres undefined), the inhibition was 9%.

`Cc1cc(Cl)c(S(=O)(=O)NC2CCCCC2)cc1OCC(=O)Nc1nncs1`: the inhibition was 3%.

`CCC(NS(=O)(=O)c1ccc(C)cc1)C(=O)N1CCC2(O)CCCCC2C1` (centres undefined): the inhibition is 6%.

As to `COc1cc(NC2c3ccccc3C(=O)N2c2ccc(C)cn2)cc(OC)c1OC` (centres undefined), the inhibition was 0%.

Consider `O=C(CSc1nc(O)cc(=O)n1-c1ccccc1)N1CCCCC1`, for which the inhibition was 0%.

Regarding `Cc1ccccc1-c1nc(CN2CCC(C(=O)N3CCC(C(N)=O)CC3)CC2)c(C)o1`, the inhibition was 0%.

As for `CCCN1CCN(C(=O)Cn2cccc2C(=O)c2ccccc2)CC1`, the inhibition is 0%.

Take `Cc1csc(NC(=O)c2cccc(S(=O)(=O)N3CCCCC3)c2)n1`: the inhibition is 0%.

On to `Cc1onc(-c2ccccc2)c1C(N)=O`, for which the inhibition was 0%.

The values above are taken from PubChem BioAssay.
